The text below walks through data of PubChem BioAssay (Tox21).

Structures are written as SMILES. Records with an inconclusive call do not appear. The source made the active and inactive calls. Unless noted, calls come from the whole dose curve; as a rule, active = well fitted curve in the direction sought with a large enough effect in the repeat runs; inconclusive = weak or mixed curves; inactive = no such curve, though single readings can be large; an effect the other way counts as inactive or inconclusive.

Assay [1] is described as follows: qHTS assay to identify small molecule agonists of the RXR signaling pathway - cell viability counter screen (AID 1159529). Note: nearly all actives have a fitted effect of over 50% in size. Note: potency is the fitted concentration of half-maximal effect. The method, boiled down: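 Counter screen: CellTiter-Glo luminescence. Cells: RXR-alpha-UAS-bla HEK 293T. Medium: 2% charcoal-stripped FBS. Treatment: 16 h, 37 C. Reagent incubation: 30 min, RT.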
For orientation: In qHTS, concentration-response curves come from the screen itself.

Assay [2] is described as follows: qHTS assay to identify small molecule antagonists of the retinoid acid receptor (RAR) signaling pathway - cell viability counter screen (AID 1159551). Note: nearly all actives have a fitted effect of over 35% in size. Note: potency is the fitted concentration of half-maximal effect. The method, boiled down: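 Cytotoxicity counter screen in C3RL4 cells: 6 h compound exposure with 1 uM retinol (final), viability from cellular ATP by luminescence.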
Assay [3] is described as follows: qHTS assay to identify small molecule antagonists of the retinoic acid receptor (RAR) signaling pathway (AID 1159552; note: nearly all actives have a fitted effect of over 50% in size; note: potency is the fitted concentration of half-maximal effect). The essentials: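 Antagonism of retinol-induced RARE reporter activity was measured in C3RL4 cells. Exposure to compounds and 1 uM final retinol lasted 6 hr at 37 C, with luminescence as endpoint.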
Assay [4] can be described thus: qHTS assay to identify small molecule agonists of the retinoic acid receptor (RAR) signaling pathway (AID 1159553). The essentials: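 Agonist activity was scored in C3RL4 cells bearing a retinoic acid response element luciferase construct. Cells were treated with compounds for 6 hr at 37 C, and luciferase signal was measured as luminescence.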
Assay [5] has as its target Luciferin 4-monooxygenase (Photinus pyralis) (UniProt P08659). Description: qHTS assay to identify small molecule inhibitors of firefly luciferase (AID 1224835). Note: nearly all actives have a fitted effect of over 25% in size. Note: potency is the fitted concentration of half-maximal effect. The method, boiled down: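 Quantitative HTS format; KM concentrations of both substrates. Purified P. pyralis FLuc activity quantified from luminescence images.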
The nature of assay [6]: qHTS assay to identify small molecule agonists of the constitutive androstane receptor (CAR) signaling pathway - cell viability counter screen (AID 1224836). Note: nearly all actives have a fitted effect of over 45% in size. Note: potency is the fitted concentration of half-maximal effect. The essentials: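 Double-stable HepG2 hepatoma cells (hCAR plus CYP2B6-2.2kb) are treated for 23 h at 37 C with test compounds in 15-point concentration series. PK11195 at 0.75 uM final is co-added. Cell viability is quantified by CellTiter-Fluor.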

Assay [7] can be described thus: qHTS assay to identify small molecule antagonists of the constitutive androstane receptor (CAR) signaling pathway - cell viability counter screen (AID 1224837). Note: nearly all actives have a fitted effect of over 45% in size. Note: potency is the fitted concentration of half-maximal effect. The essentials:
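Multiplexed cytotoxicity read-out for the CAR antagonist screen: double-stable HepG2-CYP2B6-hCAR cells co-treated with 50 nM CITCO (final) and compound over 15 concentrations, incubated 23 hr, then assessed by CellTiter-Fluor fluorescence.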

The target in assay [8] is Nuclear receptor subfamily 1 group I member 3 (Homo sapiens) (UniProt Q14994). Description: qHTS assay to identify small molecule antagonists of the constitutive androstane receptor (CAR) signaling pathway (AID 1224838). Note: nearly all actives have a fitted effect of over 40% in size. Note: potency is the fitted concentration of half-maximal effect. The method, boiled down:
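Compounds were titrated across 15 concentrations onto HepG2 cells double-stably expressing hCAR and a CYP2B6-2.2kb reporter, together with 50 nM CITCO (final). After 24 h at 37 C, luciferase activity was measured by luminescence.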

The nature of assay [9]: qHTS assay to identify small molecule antagonists of the estrogen related receptor signaling pathway with the pleiotropic PPARgamma coactivator (PGC) from Tox21 10K library - cell viability counter screen (AID 1224840; active = well fitted cell-killing curve with a large enough effect in the repeat runs, not every such curve was filed as active; note: nearly all actives have a fitted effect of over 40% in size; note: potency is the fitted concentration of half-maximal effect). The essentials:
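Step one, plate 2,000 PGC/ERR cells per well; step two, incubate 6 h at 37 C/5% CO2; step three, pin-transfer compounds; step four, incubate 17.5 h; step five, add CellTiter-Fluor and read fluorescence after 30 min.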

A short description of assay [10]: qHTS assay to identify small molecule antagonists of the estrogen related receptor signaling pathway with the pleiotropic PPARgamma coactivator (PGC) from Tox21 10K library (AID 1224841; call rule not given here; note: actives are mostly falling curves and most rising ones were filed inactive; nearly all actives have a fitted effect of over 50% in size; note: potency is the fitted concentration of half-maximal effect). The method, boiled down:
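Antagonism in this quantitative HTS is taken from loss of luciferase signal in PGC/ERR cells. Cells (2,000/well) are treated with compounds in DMSO after a 6 h settling period and read by One-Glo luminescence after 18 h.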

In assay [11] the target is Thyrotropin receptor (Homo sapiens) (UniProt P16473). Description: qHTS assay to identify small molecule agonists of the thyroid stimulating hormone receptor (TSHR) signaling pathway (AID 1224843; calls by dose curve; note: nearly all actives have a fitted effect of over 45% in size; note: potency is the fitted concentration of half-maximal effect). The essentials: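 Cell line HEK293 with TSHR; density 800/well. Exposure 30 min RT. Readout HTRF cAMP (cAMP-d2/anti-cAMP-cryptate), 1 h RT before reading.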
Chain of Thyrotropin receptor (Homo sapiens) (P16473 whole entry, looked up): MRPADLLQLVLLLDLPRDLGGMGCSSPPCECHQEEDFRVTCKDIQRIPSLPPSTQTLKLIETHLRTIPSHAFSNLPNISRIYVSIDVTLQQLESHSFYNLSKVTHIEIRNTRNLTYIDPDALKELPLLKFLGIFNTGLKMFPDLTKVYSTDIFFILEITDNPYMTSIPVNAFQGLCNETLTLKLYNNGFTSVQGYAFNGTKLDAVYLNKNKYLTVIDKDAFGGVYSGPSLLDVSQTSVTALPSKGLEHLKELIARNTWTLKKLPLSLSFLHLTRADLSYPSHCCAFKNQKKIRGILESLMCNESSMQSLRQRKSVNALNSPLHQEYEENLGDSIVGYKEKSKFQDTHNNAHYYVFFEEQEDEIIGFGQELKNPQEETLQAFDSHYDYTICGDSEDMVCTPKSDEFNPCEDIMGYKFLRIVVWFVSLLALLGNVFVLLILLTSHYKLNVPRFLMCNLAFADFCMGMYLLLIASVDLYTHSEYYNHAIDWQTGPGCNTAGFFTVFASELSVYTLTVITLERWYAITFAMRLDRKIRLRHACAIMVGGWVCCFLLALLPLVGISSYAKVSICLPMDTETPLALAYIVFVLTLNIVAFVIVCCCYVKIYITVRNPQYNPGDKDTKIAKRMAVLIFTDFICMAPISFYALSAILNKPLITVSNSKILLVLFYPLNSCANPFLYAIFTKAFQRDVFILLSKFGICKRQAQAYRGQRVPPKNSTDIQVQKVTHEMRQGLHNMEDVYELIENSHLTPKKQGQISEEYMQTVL
Assay [12] is described as follows: qHTS assay to identify small molecule antagonists of the estrogen related receptor (ERR) signaling pathway from Tox21 library - cell viability counter screen (AID 1224834). Note: nearly all actives have a fitted effect of over 30% in size. Note: potency is the fitted concentration of half-maximal effect. The method, boiled down: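 Cytotoxicity of test substances is gauged in the same ERR cells used for the antagonist screen, after 17.5 h of compound treatment at 37 C, by CellTiter-Fluor fluorescence measured after 30 min.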

Assay [13] deals with Nuclear receptor subfamily 1 group I member 3 (Homo sapiens) (UniProt Q14994). Description: qHTS assay to identify small molecule agonists of the constitutive androstane receptor (CAR) signaling pathway (AID 1224839). Note: nearly all actives have a fitted effect of over 15% in size. Note: potency is the fitted concentration of half-maximal effect. The method, boiled down: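 Readout: firefly luciferase luminescence via ONE-Glo. System: HepG2 double-stable for hCAR and CYP2B6-2.2kb. Conditions: 15-point compound titration, PK11195 at 0.75 uM final, 24 h incubation.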
Chain of Nuclear receptor subfamily 1 group I member 3 (Homo sapiens) (Q14994 whole entry, looked up): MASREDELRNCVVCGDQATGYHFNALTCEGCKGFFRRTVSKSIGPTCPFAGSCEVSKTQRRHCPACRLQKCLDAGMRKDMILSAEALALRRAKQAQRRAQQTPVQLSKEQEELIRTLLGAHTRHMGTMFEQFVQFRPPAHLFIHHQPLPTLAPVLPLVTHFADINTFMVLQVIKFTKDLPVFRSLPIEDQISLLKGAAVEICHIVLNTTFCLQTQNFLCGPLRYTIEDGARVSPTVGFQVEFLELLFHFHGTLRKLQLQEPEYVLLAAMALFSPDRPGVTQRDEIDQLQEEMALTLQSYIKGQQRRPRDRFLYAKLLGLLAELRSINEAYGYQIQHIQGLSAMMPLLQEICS

Assay [14] is described as follows: qHTS assay to identify small molecule agonists of the estrogen related receptor signaling pathway with the pleiotropic PPARgamma coactivator (PGC) from Tox21 10K library (AID 1224842). Note: nearly all actives have a fitted effect of over 15% in size. The essentials: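 PGC/ERR reporter cells (NTP line) were seeded 2,000 per well, rested 6 h at 37 C/5% CO2, then pin-dosed with compounds in DMSO for 18 h at 37 C; luciferase read by One-Glo luminescence after 30 min at room temperature.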

A short description of assay [15]: qHTS assay to identify small molecule antagonists of the estrogen related receptor (ERR) signaling pathway - cell viability counter screen (AID 1224818). Note: series mostly up to about 46 µM. The method, boiled down: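 Cells carrying the ERR pathway reporter were seeded and incubated for 6 hours before compound addition. After a 17.5-hour exposure at 37 C, live-cell protease activity was measured by CellTiter-Fluor fluorescence following 30 minutes of incubation.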

Assay [16] in a line: qHTS assay to identify small molecule antagonists of the estrogen related receptor signaling pathway with the pleiotropic PPARgamma coactivator (PGC) cell viability counter screen (AID 1224822; note: series mostly up to about 46 µM). The method, boiled down: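 Seed PGC/ERR cells (2,000/well); incubate 6 h at 37 C/5% CO2; pin-transfer compounds in DMSO; incubate 17.5 h at 37 C; add CellTiter-Fluor; after 30 min read fluorescence.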

Chain of Luciferin 4-monooxygenase (Photinus pyralis) (P08659 whole entry, looked up): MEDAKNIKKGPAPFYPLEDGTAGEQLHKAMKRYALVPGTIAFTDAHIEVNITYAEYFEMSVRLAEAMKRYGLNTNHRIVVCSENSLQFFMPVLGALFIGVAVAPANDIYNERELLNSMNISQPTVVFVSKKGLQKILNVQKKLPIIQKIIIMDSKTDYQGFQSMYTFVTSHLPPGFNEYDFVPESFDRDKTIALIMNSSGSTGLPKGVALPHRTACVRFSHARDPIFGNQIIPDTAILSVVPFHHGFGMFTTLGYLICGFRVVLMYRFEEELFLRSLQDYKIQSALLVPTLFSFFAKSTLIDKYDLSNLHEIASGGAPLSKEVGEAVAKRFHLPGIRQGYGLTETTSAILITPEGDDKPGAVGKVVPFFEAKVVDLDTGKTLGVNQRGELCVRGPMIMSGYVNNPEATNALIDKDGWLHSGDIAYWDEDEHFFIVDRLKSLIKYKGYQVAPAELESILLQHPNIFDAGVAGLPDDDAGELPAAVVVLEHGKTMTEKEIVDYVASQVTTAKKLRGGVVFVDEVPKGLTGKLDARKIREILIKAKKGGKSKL

Take `C[C@H]1[C@H](c2ccc(Cl)cc2)SC(=O)N1C(=O)NC1CCCCC1`: the Potency result in assay [1], in assay [2], in assay [3], in [4], in assay [5] and in assay [6] was “inactive” throughout. Moreover, the Potency entry in assay [7], in assay [8], in assay [9] and in [11] was “inactive” each time. The Potency in assay [10] is 61.1 µM (active).

In the case of `CSSC`, the Potency entry in assay [1], in assay [2], in assay [3], in [4], in assay [12] and in assay [5] was “inactive” in each case. In addition, the Potency entry in assay [13], in assay [9], in assay [10] and in assay [11] was “inactive” throughout. The Potency in [8] is 22 µM (active).

As to `CCCCN(CCCC)C(=S)[S-].CCCCN(CCCC)C(=S)[S-].[Ni+2]`, the Potency entry in assay [1], in assay [2], in [3], in assay [12], in [5] and in assay [6] was “inactive” throughout. Besides, the Potency entry in assay [7], in [9] and in [14] was “inactive” in each case.

Regarding `C[C@]12Cc3cn[nH]c3C[C@@H]1CC[C@@H]1[C@@H]2CC[C@@]2(C)[C@H]1CC[C@]2(C)O`, in assay [1], the Potency was 6.01 µM (active). In addition, the Potency result in [2], in [3], in assay [5], in assay [6], in assay [7] and in [8] was “inactive” throughout. Further, the Potency entry in [13], in assay [9], in assay [14] and in [11] was “inactive” throughout.

On to `COc1ccc2c3c1O[C@H]1[C@H](O)CC[C@H]4[C@@H](C2)N(C)CC[C@@]341`, for which the Potency entry in assay [1], in assay [2], in assay [3], in [12], in assay [5] and in assay [6] was “inactive” throughout. Also, the Potency entry in assay [7], in [8], in [13] and in assay [9] was “inactive” in each case.

As for `S=C=NCCc1ccccc1`, the Potency entry in assay [1], in assay [2], in assay [3], in assay [8], in assay [9] and in assay [11] was “inactive” in each case. Also, the Potency in assay [5] is 40 µM (active).

As to `O=C(N[C@H]1N=C(c2ccccc2F)c2cccc3c2N(CC3)C1=O)c1cc2ccccc2[nH]1`, the Potency entry in assay [1], in [2], in assay [3], in [4], in assay [5] and in assay [6] was “inactive” each time. For the same compound, the Potency entry in assay [7], in assay [8], in assay [9] and in assay [11] was “inactive” in each case.

For the compound `[Cl][Hg][c]1ccccc1`, the Potency in assay [1] was 1.23 µM (active); in [2], 17.2 µM (active); in assay [3], 1.09 µM (active); in assay [12], 3.44 µM (active); in [5], 6.33 µM (active); in [6] it was 6.86 µM (active). Besides, the results for the Potency in assay [7], in assay [8] and in assay [9] were 4.33 µM (active), 3.86 µM (active) and 2.43 µM (active), respectively.

As for `COC(=O)c1cc(Oc2ccc(Cl)cc2Cl)ccc1[N+](=O)[O-]`, the Potency result in assay [1], in assay [2], in [3], in [4], in assay [5] and in [6] was “inactive” in each case. In addition, the Potency entry in assay [8], in assay [9] and in assay [11] was “inactive” in each case.

Regarding `CCCCC(CC)COC(=O)c1ccccc1C(=O)OCC(CC)CCCC` (stereo unspecified), the Potency entry in assay [1], in [2], in assay [4], in assay [15], in [16] and in assay [12] was “inactive” throughout. Further, the Potency result in [5], in [6], in assay [7], in assay [8] and in assay [9] was “inactive” each time. The Potency in assay [13] is 17.2 µM (active); in assay [11], 3.86 µM (active).

For `Nc1ccccc1-c1ccccc1`, the Potency in assay [1] is 21.7 µM (active). For the same compound, the Potency entry in [2], in assay [3], in [4], in assay [6], in [7] and in [8] was “inactive” throughout. Besides, the Potency entry in assay [9], in assay [14] and in assay [11] was “inactive” each time.

For `C=CC(=O)[O][Sn]([CH2]CCC)([CH2]CCC)[CH2]CCC`, the Potency in assay [1] is 1.38 µM (active); in assay [2], 6.11 µM (active); in assay [3] it was 0.864 µM (active); in assay [12] it was 3.06 µM (active); in assay [5], 35.6 µM (active); in [6] it was 1.22 µM (active). For the same compound, the Potency in [7] is 1.93 µM (active); in assay [8], 0.486 µM (active); in assay [9], 1.72 µM (active); in assay [10] it was 13.7 µM (active). The Potency entry in assay [14] was “inactive”.
